# A selection: hits, their analogues and other compounds. The true share with any hit is near 1.8%.
# BaF3 parental: reduces parental Ba/F3 cell viability, JAK2V617F counter-screen; inhibition, % at 5.6 µM; hit rate 1.1% among 220,000; AID 1486; CellTiter-Glo ATP luminescence;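 active means inhibition above a per-campaign cutoff, the mean inhibition of all tested compounds plus 3 SD, cut at about 27% in these data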;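 further: 0% = DMSO wells and 100% = JAK Inhibitor I control wells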
# APP transl inh: APP translation inhibition. hit rate 0.82% among 190,000. SH-SY5Y APP 5'UTR-luciferase reporter, luminescence. inhibition, % at 2 µM. AID 1285;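 active means inhibition above a set limit, derived from the sample mean plus 3 SD, cut at about 45% in these data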
# KLF5 inhibitor: suppresses KLF5 promoter-driven expression. DLD-1 KLF5 promoter-luciferase reporter, luminescence. inhibition, % at 5 µM. hit rate 0.23% among 290,000. AID 1700;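 active means inhibition above a per-plate limit of that plate's mean compound inhibition plus 3 SD, cut at about 60% in these data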;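 further: 0% = DMSO wells and 100% = LY294002 at 200 µM; higher means less KLF5 promoter-driven luciferase light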
# IEC-6 cytotox: counter-screen for KLF5 inhibitors: cytotoxicity in IEC-6 cells; IEC-6 cytotoxicity, luminescence viability; inhibition, % at 5 µM; hit rate 0.78% among 290,000; AID 1825;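 further: 0% = plate median of test compound wells and 100% = cytotoxic reference compound wells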
# Ba/F3 V617F tox: reduce viability of Ba/F3 cells dependent on JAK2V617F; Ba/F3 EpoR-JAK2V617F viability, ATP luminescence; inhibition, % at 5.6 µM; hit rate 1.1% among 220,000; AID 1446;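 active means inhibition above the campaign mean plus 3 SD over all tested compounds, cut at about 24% in these data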;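 further: cytokine-independent growth of Ba/F3 cells driven by EpoR plus mutant JAK2; 0% = DMSO-treated cells and 100% = JAK inhibitor I control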
# IEC-6 tox confirm: IEC-6 cytotoxicity, confirmation assay | AID 1907 | inhibition, % at 5 µM | shares compounds with IEC-6 cytotox | hit rate 63% among 1,900 | IEC-6 rat intestinal epithelial viability, luminescence;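 further: 0% = vehicle and 100% = reference cytotoxic drug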
# An asterisk follows results filed as active; . = no result shown. Unless noted, no stated cut-off is given here; in the data, active means inhibition above about 22%; inactive means the rest.
SMILES,BaF3 parental,APP transl inh,KLF5 inhibitor,IEC-6 cytotox,Ba/F3 V617F tox,IEC-6 tox confirm
COc1ccc(/C=N/NC(N)=S)cc1,-1,.,9,-2,0,.
COc1ccc(C(=O)C(CCC(CNC(C)(C)C)C(=O)c2ccc(OC)cc2)CNC(C)(C)C)cc1 (stereo unspecified),101*,97*,-3,71*,102*,60*
CC(/C=N/NC(=O)c1cccc(F)c1)=C\c1ccccc1,.,.,-48,28*,.,6
CC(C)[C@H](NC(=O)c1ccccc1Cl)C(=O)Nc1nc(-c2ccccn2)cs1,12,3,27,40*,0,40*
COc1cc(C(=O)NC(=S)Nc2cccc(-c3cc4ccccc4oc3=O)c2)cc(OC)c1OC,2,9,-11,8,1,.
C/C(=N\NC(=O)CN1CCCCC1)c1ccccc1O,.,.,-10,42*,.,19
Cc1cc(N)n2ncc(-c3ccc(Cl)cc3)c2n1,-2,-96,-21,25*,1,26*
CCc1cc2cc(C)ccc2nc1SCC(=O)N1CC(=O)Nc2ccccc21,.,.,-14,-3,.,.
c1ccc(-c2nnsc2-c2ccccc2)cc1,.,.,-19,4,.,.
COc1cccc(Nc2nc(N)nc(-c3oc4ccccc4c3C)n2)c1,14,76*,-42,25*,12,35*
COc1ccc(C(=O)N/N=C(\C)c2ccccn2)cc1OC,.,.,54,40*,.,99*
Cc1ccc(NC2=CC(=O)C(=O)c3ccccc32)cc1,10,-30,-57,2,4,.
Cc1cc(C)n(CCNC(=O)CC2C(=O)NCCN2Cc2ccccc2C(F)(F)F)n1 (stereo unspecified),-3,8,19,5,-3,.
CCn1cc(S(=O)(=O)N2CCN(c3ccc(Cl)cc3)CC2)cn1,.,.,-8,4,.,.
Cc1ccccc1NC(=O)/C=C/c1cccs1,12,-60,-79,-6,5,.
COc1ccc(NC(=O)N2CCN(c3cccc(C(F)(F)F)c3)CC2)cc1,8,23,-27,24*,3,3
O=C(Nc1ccc(N2CCN(C(=O)c3ccco3)CC2)cc1)c1ccc2c(c1)OCO2,6,8,0,6,5,.
NC(=O)/C(=C\c1cccnc1)NC(=O)c1ccccc1,4,-16,-17,0,0,.
CCOc1ccc2[nH]c(C(=O)N/N=C/c3ccccc3OC)cc2c1,.,.,60,48*,.,14
Cc1ccc2c(N)c(C)ccc2c1,5,-18,-35,6,5,.
COc1ccc(NC(=O)C(=O)c2cn(CC(=O)N3CCCC3)c3ccccc23)cc1,.,.,59,93*,.,66*
Cc1ccc(S(=O)(=O)NCc2ccc(C(=O)NC3CCCCC3)cc2)cc1,.,.,-17,-5,.,.
CCN1/C(=C/c2ccc3cc(C)ccc3[n+]2CC)Sc2cc(C)c(C)cc21,89*,46*,-1,39*,100*,29*
COC(=O)c1[nH]c2c(c1C)C(=O)CC(c1cccs1)C2 (stereo unspecified),82*,95*,45,84*,79*,50*
O=[N+]([O-])c1c(Nc2ccccc2O)cc(Cl)c2nonc12,.,.,15,96*,.,43*
SMILES,BaF3 parental,APP transl inh,KLF5 inhibitor,IEC-6 cytotox,Ba/F3 V617F tox,IEC-6 tox confirm
Cc1ccc(-c2c(CC(=O)O)c(C)nc3sc4c(c23)CCCC4)cc1,.,.,-33,-4,.,.
COCCOC(=O)c1[nH]c2c(c1C)C(=O)CC(c1ccccc1)C2 (stereo unspecified),75*,92*,45,84*,74*,56*
COc1ccc(N(C)C(=O)C2CCN(S(=O)(=O)c3cccc4nonc34)CC2)cc1,.,.,-25,3,.,.
COc1ccc(NC(=O)c2ccc([N+](=O)[O-])o2)cc1,.,.,-20,44*,.,1
O=C(Nc1ccc(Br)cn1)c1cccc2c1-c1ccccc1C2=O,5,23,-32,-8,-1,.
COc1ccccc1NS(=O)(=O)c1cccs1,1,-3,-33,3,-3,.
CNC(=O)c1ccc(S(=O)(=O)c2ccc(Cl)cc2)c(NC(C)=O)c1,.,.,-7,-1,.,.
Cc1[nH]c2ccc(-c3n[nH]c(=S)n3-c3ccc(Br)cc3)cc2c1C,3,-14,-5,50*,-2,44*
COC(=O)c1ccc(NC(=O)c2cc[n+]([O-])cc2)cc1,.,.,-21,2,.,.
CCCCOC(=O)c1ccc(NC(C)=O)cc1,4,-10,-25,24*,5,6
COc1cc(NC(=O)c2n[nH]c(=O)c3ccccc23)cc(OC)c1,-11,.,-5,3,-1,.
Cc1ccccc1/C(N)=N/OC(=O)c1cccs1,2,-10,-11,0,0,.
CC(=O)NC1=C(Nc2ccc(N(C)C)cc2)C(=O)c2ccccc2C1=O,.,.,-141,67*,.,41*
COc1cc(/C=C/c2ccc3cccc(O)c3n2)cc(OC)c1OC,.,.,0,30*,.,4
C/C(=N\NC(=O)c1ccccc1Cl)c1ccccn1,.,.,36,41*,.,66*
CCN1CCc2c(sc(NC(=O)c3ccc(S(=O)(=O)N4CCCCCC4)cc3)c2C(=O)NC)C1,.,.,-38,4,.,.
CCOc1cc(/C=C(/NC(C)=O)C(=O)O)cc(Cl)c1OCc1ccc(Br)cc1,-2,.,-20,26*,4,2
COc1ccccc1NS(=O)(=O)c1ccc(-c2cc(C)no2)s1,.,.,27,40*,.,17
O=C(CN1CCN(Cc2ccccc2)CC1)N=Nc1c(O)[nH]c2ccccc12,6,9,-8,23*,-1,6
O=c1[nH]c(CN2CCN(c3ccccc3O)CC2)nc2scc(-c3ccccc3Cl)c12,2,.,7,2,4,.
O=[N+]([O-])c1cc([N+](=O)[O-])c2cc3ccccc3nc2c1,.,.,3,46*,.,12
O=C(Nc1nc(-c2ccccn2)cs1)c1ccc2c(c1)OCCO2,-2,-110,-99,28*,-1,20
O=C1NC(=S)N/C1=C/c1cc([N+](=O)[O-])ccc1O,-2,-1,-14,0,-3,.
N#Cc1c(NC(=O)c2ccc([N+](=O)[O-])o2)sc2c1CCC2,.,.,-34,39*,.,16
Cc1ccc(OCCn2cc(C(=S)N3CCCC3)c3ccccc32)cc1C,3,-1,24,70*,3,44*
O=C(Nc1ccc2c(c1)OCCO2)C(=O)c1c[nH]c2ccccc12,.,.,38,66*,.,46*
COc1ccc(N/C=C/C(=O)c2ccc(OC)c(OC)c2)cc1,-5,.,-13,6,0,.
Cc1ccc(OCC(=O)NNC(=S)NC(=O)C2CC2)c(C)c1,.,.,26,36*,.,14
